# NS1 inh: blocks influenza NS1 protein function; AID 2326; Potency, µM (top dose mostly 46.1 µM), for the others: at the highest dose activity, positive = more growth; hit rate 0.4% among 270,000; also: potency is read from the fitted curve at half-maximal effect; actives are rising curves; nearly all actives have a fitted effect of over 50% in size
#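 A cell-based growth assay was used: compounds that relieve NS1-induced slow growth of budding yeast raise OD600. Assay medium was yeast nitrogen base with ammonium sulphate and -URA supplement, pH 6.0, with 2% galactose.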
# CHX counter: counter-screen for Shiga toxin inhibitors: cycloheximide protein synthesis inhibition; cell reporter, cycloheximide protein synthesis inhibition counterscreen; max response, %; hit rate 12% among 300,000; AID 2314; in the data active = max response mostly above about 13%, no sharp cut-off; inactive = mostly below about 14%; also: read at 38.3 µM for the half of the compounds with a filed dose; 0% is about no effect
# Pf growth 96h: P. falciparum growth inhibition at 96 hour, primary screen for plastid delayed-death inhibitors. Potency, µM (top dose mostly 28.7 µM), for inactives: top-dose activity change, negative = inhibition, hits mostly inhibitors. AID 504834. hit rate 6.9% among 320,000. P. falciparum luciferase reporter growth, 96 h; active = well fitted inhibition curve with a large enough effect; inconclusive = small, poorly fitted or top-dose-only effect, or another doubt; inactive = no such curve, though single readings can be large or run the other way; also: potency is read from the fitted curve at half-maximal effect; % is scaled to controls: 0 for no effect and ±100 for the full control effect
#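 Luminescence readout: decreased luciferase signal marks inhibited growth of reporter-expressing P. falciparum in infected red cells (2% hematocrit, 0.05% parasitemia final), exposed to compound two generations (96 h, 37 C, 5% CO2).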
# Pf growth 48h: inhibits P. falciparum growth in the first generation, 48 h. P. falciparum luciferase growth in erythrocytes, 48 h. Potency, µM (titrated, usually from 28.7 µM), for the others: top-dose activity change, negative = inhibition, actives largely listed as inhibitors. hit rate 5.9% among 310,000. AID 504832; active = well fitted inhibition curve with a large enough effect; inconclusive = small, poorly fitted or top-dose-only effect, or another doubt; inactive = no such curve, though single readings can be large or run the other way; also: potency is read from the fitted curve at half-maximal effect; % is scaled to controls: 0 for no effect and ±100 for the full control effect
#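 Compounds are pin-transferred into medium, infected erythrocytes (2% hematocrit, 0.1% parasitemia final) are added, and plates sit one parasite generation at 37 C in 5% CO2. Detection reagent is then added and luminescence measured.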
# SARS PLpro yeast: blocks SARS-CoV papain-like protease in a yeast assay. hit rate 0.19% among 330,000. S. cerevisiae expressing SARS-CoV PLpro, growth rescue. Potency, µM (series often up to 32.9 µM), for inactives: at the top dose activity, positive = growth rescue, most hits filed as activators; also: potency is read from the fitted curve at half-maximal effect; 0% is about no effect; nearly all actives have a fitted effect of over 55% in size
# Shiga inhibitor: blocks Shiga toxin action in Vero cells. inhibition, % at 38.7 µM. AID 2315. hit rate 9.2% among 290,000. Vero cells, Shiga toxin protein synthesis inhibition reporter; in the data active = inhibition mostly above about 28%, no sharp cut-off; inactive = mostly below about 43%; also: 0% is about no effect
# An asterisk follows results filed as active; u = inconclusive; x = no result given; [ ] = remark or other dose. This is a sample that favours compounds with a hit; in the whole collection about 21% have one here. Unless noted, calls follow the shape of the full dose curve.
SMILES,NS1 inh,CHX counter,Pf growth 96h,Pf growth 48h,SARS PLpro yeast,Shiga inhibitor
O=c1[nH]c2cnccc2n1-c1ccccc1,3%,17,20%,18%,-3%,37
O=C(Cn1nc(-c2cccc(Cl)c2)ccc1=O)Nc1ccc(C(=O)NC2CC2)cc1,8%,-3,u,u,0%,-9
Cc1ccc(CSc2nnc(SCC(=O)N/N=C/c3c(C)nn(-c4ccccc4)c3C)s2)cc1,u,76*,u,25%,-4%,120*
CCn1cc(CNC(=S)Nc2cccc(Cl)c2C)cn1,2%,-3,21%,7%,0%,-9
CCOc1ccccc1NC(=O)C(Sc1ccccc1)c1ccccc1 (stereo not given),7%,0,u,u,-9%,-12
COCCn1nnnc1C(c1cc2cc(C)cc(C)c2[nH]c1=O)N1CCN(c2ccccc2F)CC1 (stereo not given),0%,-2,u,12µM*,0%,1
C=CCc1ccc(OCCn2cccc2C=O)c(OC)c1,-21%,49*,96%,103%,-2%,116*
CCOC(=O)Cc1csc(Nc2ccc(Cl)cc2)n1,-13%,48*,83%,53%,-46%,11*
Cc1cccc(OC2CCN(Cc3nc(CC4CC4)no3)CC2)c1,-3%,-3,4.7µM*,9%,0%,-9
CCOC(=O)N1CCN(C(=O)CCn2c(=S)[nH]c3ccsc3c2=O)CC1,x,13,9.3µM*,19%,-1%,14
O=C(Nc1ccccc1)Nc1cc([N+](=O)[O-])ccc1F,-1%,6,u,21%,-13%,29
COc1ccccc1NS(=O)(=O)c1ccc2c(c1)N(C(C)=O)CC(C)S2 (stereo not given),4%,-2,u,27%,-3%,18
Cc1nn(CC(=O)NCCCN2CC(C)CC(C)C2)c(=O)c2cccn12 (stereo not given),-12%,-8,10µM*,26%,-3%,-4
Cc1ccc(S(=O)(=O)N[C@@H](C)C(=O)N2CCC(C(=O)N3CCC[C@H]3C(=O)O)CC2)cc1,8%,-6,x,-7%,-1%,-13
Cc1ccc(C(=O)/C=C/c2ccc3c(c2)OCCO3)c(O)c1,-4%,40*,201%,231%,-1%,86*
S=C(NCCc1ccccn1)Nc1ccc(Cl)cc1,3%,39*,15%,22%,-1%,48*
CCOC(=O)c1ccc[n+](CC(=O)c2ccc(NC(=O)c3ccccc3)cc2)c1,16%,6,u,-7%,8%,-17
Cc1sc2cc(-c3cccc([N+](=O)[O-])c3)c(-c3cccc([N+](=O)[O-])c3)c[n+]2c1C,0%,-2,0.83µM*,0.93µM*,-8%,16
CCOC(=O)CSc1nc(C)c2cc(C)c(C)cc2n1,-3%,25,u,4%,-2%,14
CCCn1nnnc1NCc1ccccc1C,7%,-2,-3%,2%,-2%,-5
O=C(Nc1ccccc1)OCCNC(=O)c1cccc(Br)c1,-9%,4,-22%,-12%[0.00184 µM],-1%,-3
Cc1cccc(NC(=O)CCSc2ccccn2)c1,2%,75*,116%,72%,8%,74*
Nc1ccccc1SCC(=O)Nc1ccc2c(c1)OCO2,-16%,23*,-7%,20%,2%,73*
COc1ccc(-c2cc3ccc(O)cc3oc2=O)cc1OC,-7%,32*,36%,54%,x,68*
Cc1noc(C)c1S(=O)(=O)N(C)C[C@H]1Oc2ccc(NS(=O)(=O)c3cn(C)cn3)cc2C(=O)N([C@H](C)CO)C[C@@H]1C,x,x,x,x,0%,x
CN(CCc1ccccn1)C(=O)Nc1ccc(Cl)cc1,-33%,32*,36%,74%,x,97
CCN1CCCC1CNC(=O)c1cc(S(=O)(=O)N(C)C)ccc1Cl (stereo not given),3%,-3,28%,17%,1%,-10
COC(=O)CC1C(=O)NCCN1C(=O)c1ccccc1 (stereo not given),1%,-3,x,-12%,-4%,-12

# Assay outcomes as filed in PubChem.
